From PubChem
Compounds with a hit are over-represented: about 3.5% of the library has one in this group of screens.
Anthrax LF inh2 – inhibitors of Bacillus anthracis lethal factor protease; P15917; multiplex microsphere protease cleavage assay, LF; inhibition, % at 10 µM; actives 0.12% (n = 360,000)
Target sequence (P15917 whole entry, looked up): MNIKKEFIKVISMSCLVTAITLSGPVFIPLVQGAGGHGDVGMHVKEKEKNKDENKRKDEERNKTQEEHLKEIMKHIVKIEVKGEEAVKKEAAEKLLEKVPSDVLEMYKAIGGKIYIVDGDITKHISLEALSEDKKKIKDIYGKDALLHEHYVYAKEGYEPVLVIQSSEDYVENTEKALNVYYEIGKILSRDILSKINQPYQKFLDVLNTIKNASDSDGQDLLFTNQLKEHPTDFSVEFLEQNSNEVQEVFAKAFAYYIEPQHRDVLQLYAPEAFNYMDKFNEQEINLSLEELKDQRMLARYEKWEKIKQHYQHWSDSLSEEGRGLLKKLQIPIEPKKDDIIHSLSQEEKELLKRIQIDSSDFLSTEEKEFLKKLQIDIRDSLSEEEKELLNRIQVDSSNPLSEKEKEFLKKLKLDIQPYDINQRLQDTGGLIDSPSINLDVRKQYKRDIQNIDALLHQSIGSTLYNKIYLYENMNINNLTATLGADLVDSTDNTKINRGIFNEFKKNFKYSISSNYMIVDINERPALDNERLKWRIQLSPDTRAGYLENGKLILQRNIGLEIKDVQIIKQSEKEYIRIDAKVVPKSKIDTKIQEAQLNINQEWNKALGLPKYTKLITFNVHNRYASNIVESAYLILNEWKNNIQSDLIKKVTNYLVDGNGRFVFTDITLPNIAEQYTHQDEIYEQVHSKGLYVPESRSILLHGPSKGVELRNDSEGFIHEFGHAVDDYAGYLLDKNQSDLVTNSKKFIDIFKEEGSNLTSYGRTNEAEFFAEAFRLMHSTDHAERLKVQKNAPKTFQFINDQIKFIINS
BoNT F protease – inhibitors of Botulinum neurotoxin F light chain protease. Multiplex microsphere protease cleavage assay, flow cytometry. inhibition, % at 10 µM. actives 0.22% (n = 360,000). AID 588497; in the data active = inhibition above about 35%, passing the limit was not always enough; inconclusive = no clear call, values can overlap the other calls
Autofluor counter – flagged as autofluorescent in microsphere protease counterscreen | compound autofluorescence counterscreen, microsphere flow cytometry; stronger effect = higher value | fluorescence intensity (concentration not given with the values) | actives 3.1% (n = 360,000); in the data active = fluorescence intensity above about 16000; inconclusive = no clear call, values can overlap the other calls
BoNT-A LC inh2 – inhibitors of Botulinum neurotoxin A light chain protease; multiplex microsphere protease substrate cleavage, flow cytometry; inhibition, % at 10 µM; actives 0.17% (n = 360,000); AID 588499
3CLpro inhibitor – SARS-CoV 3CLpro protease inhibition. P0C6X7. recombinant SARS-CoV 3CLpro, quenched FRET peptide cleavage. inhibition, % at 6 µM. actives 0.14% (n = 290,000). AID 1706; in the data active = inhibition above about 12%
Hits are given with their value; n = inactive; u = inconclusive; x = no result given. Cut-off read from the data, not from the text of the source, unless noted: active = inhibition above about 30%; inconclusive = no clear call, values can overlap the other calls; inactive = below that.

SMILES	Anthrax LF inh2	BoNT F protease	Autofluor counter	BoNT-A LC inh2	3CLpro inhibitor
Cc1nc(CC(=O)c2ccc(O)cc2O)cs1	n	n	22193	u	n
CN(C(=S)Nc1ccc(SC(F)F)cc1)C(c1ccccc1)c1ccccc1	n	u	n	n	n
COc1ccc(N2CCN(C(=O)Cc3ncc(C(F)(F)F)cc3Cl)CC2)cc1	n	n	23985	n	n
O=C(O)CCNS(=O)(=O)c1ccc(Oc2ccccc2Cl)cc1	n	n	17172	n	n
Cc1cccc(NC(=O)CSc2nnc(-c3ccccc3C)o2)c1	n	n	18972	n	n
COc1ccc2c(c1)c1ncn(CCN3CCCC3)c(=O)c1n2C	n	n	21856	n	n
CCC1(C)Cc2c(sc3c2c(=O)n(C)c2nnc(SCC(=O)c4ccccc4)n32)CO1 (configuration not stated)	n	n	20408	n	n
C[C@H](CO)N1C[C@H](C)[C@@H](CN(C)Cc2ccc3c(c2)OCO3)Oc2c(NS(C)(=O)=O)cccc2C1=O	n	n	n	n	x
O=C(Nc1cccc2c1CCCC2)C1CCN(c2nnnn2-c2ccccc2)CC1	n	n	n	n	n
O=c1cc(N2CCN(c3ccccc3)CC2)[nH]c(=O)n1-c1ccccc1Cl	n	n	21259	n	n
COC(=O)[C@@H](Cc1ccccc1)NC(=O)[C@H]1CCC(=O)N1C(=O)OCc1ccccc1	n	n	n	n	n
CCOc1ccc2nc(NC(=S)NCc3ccccc3)sc2c1	n	n	20242	n	n
COc1ccc(-c2[nH]ncc2Oc2ccccc2OC)c(O)c1	n	n	24038	n	n
CSc1ccccc1-n1nnnc1SCC(=O)Nc1ccccc1C	n	n	20932	n	n
CCOC(=O)Cn1nc(-c2ccccc2)ccc1=O	n	n	23084	n	n
Clc1ccc(Cc2ccc(Cl)nn2)c(Cl)c1	n	n	23303	n	n
CCOC(=O)N1CCN(C(=O)CSCc2nc(-c3ccccc3C)oc2C)CC1	n	n	16597	n	n
CCCc1cc(=O)[nH]c(SCC(=O)N2CCCc3ccccc32)n1	n	n	n	n	n
COc1ccc([C@@H]2C[C@H]3CN(Cc4ccccc4OC)C(=O)[C@]34CCCN24)cc1C	n	n	19989	n	n
Cc1cccc(NC(=S)NNC(=O)CCn2nc(C)c([N+](=O)[O-])c2C)c1	n	n	n	n	n
NNC(=O)C=C1CCN(c2ncc(C(F)(F)F)cc2Cl)CC1	n	n	20786	n	n
COc1cccc(-c2csc(N3CCN(C(=S)Nc4ccccc4OC)CC3)n2)c1	n	n	n	n	n
CCc1ccc(OCCCC(=O)NCc2ccco2)cc1	n	n	n	n	n
COc1c(C)cc(Br)cc1C(=O)Nc1ccc(N2CCN(S(C)(=O)=O)CC2)cc1	n	n	n	n	n
C=CCOC(=O)c1cc(-c2ccc(/C=C3\C(=O)NC(=O)C(C#N)=C3C)o2)ccc1Cl	n	n	n	n	n
SMILES	Anthrax LF inh2	BoNT F protease	Autofluor counter	BoNT-A LC inh2	3CLpro inhibitor
CC1CN(CCOc2ccc(F)cc2)CC(C)O1 (configuration not stated)	n	36	n	n	n
Cc1cc(C)n(-c2nc3ccccc3c(=O)n2OCC(C)C)n1	n	n	n	n	n
Cc1nnc(-c2cnn(-c3ccccc3)c2N)n1Cc1cccc(C(F)(F)F)c1	n	n	n	n	n
O=C(NC(=S)NNS(=O)(=O)c1ccccc1)c1ccc([N+](=O)[O-])cc1	n	n	n	n	n
CN(C(=O)CSc1nc(N)cc(=O)[nH]1)C1CCCCC1	n	n	n	n	x
CCOC(=O)COc1ccc2c(c1)C(=O)CC1(CCN(C(C)=O)CC1)O2	n	n	23933	n	n
CC1(C)CC(NC(=O)C23CCC(C)(C2Br)C3(C)C)CC(C)(C)N1 (configuration not stated)	n	35	n	n	n
Cc1cc(C(=O)N2CCN(S(C)(=O)=O)CC2)sc1-c1ccccc1	n	n	n	n	n
Cc1cc(N2CCOCC2)cc(C)[n+]1[O-]	n	n	16435	n	n
CCCNc1nc(Nc2ccc(C)cc2)nc(N2CCCC2)n1	n	n	16266	n	n
CC(C)C(C)NC(=O)CSc1nnc(-c2c[nH]c3ccccc23)o1 (configuration not stated)	n	n	n	n	n
S=c1[nH]nc(-c2cccnc2)n1C1CCCCC1	n	n	n	n	n
COc1ccc(C(=O)NCC(=O)O)cc1	n	n	17003	n	n
CCN(CC)CC(O)CN(c1ccccc1)S(=O)(=O)c1ccc2ccccc2c1 (configuration not stated)	n	n	n	n	n
COc1ccc2c(c1)c1ncn(CCN3CCCCC3)c(=O)c1n2C	n	n	n	n	n
O=C(O)c1ccc(-c2sc(Nc3ccccc3)n[n+]2-c2ccccc2)cc1	n	n	n	n	n
